This note sets out measurements from PubChem BioAssay (Tox21).

Unmarked numbers belong to inactive results. Results filed as inconclusive are left out. Active and inactive are the calls of the source. Unless noted, calls follow the shape of the dose curve; as a rule, active = well fitted curve in the direction sought with a large enough effect in the repeat runs; inconclusive = weak or mixed curves; inactive = no such curve, though single readings can be large; an effect the other way counts as inactive or inconclusive.

Experiment [1] in a line: A CellTox Green Cytotoxicity Assay to monitor cytotoxicity in HEK293 cells - 32 hour (AID 1224881). Also: nearly all actives have a fitted effect of over 40% in size. Summed up:
(§1)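 HEK293 cells, 600/well, were preincubated 5 hours and then exposed to compounds at 37 C for up to 40 hours. A cell-impermeant cyanine dye staining dead-cell DNA was read by fluorescence at 0, 8, 16, 24, 32 and 40 h time points.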

Experiment [2] in a line: A CellTox Green Cytotoxicity Assay to monitor cytotoxicity in HepG2 cells - 0 hour (AID 1224882). Also: nearly all actives have a fitted effect of over 35% in size. Summed up:
(§2)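 HepG2 cells, 600/well, preincubated 5 h with CellTox Green dye, then exposed to Tox21 compounds in DMSO at 37 C for up to 40 h. Dead-cell DNA fluorescence read at the indicated time point.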

The nature of experiment [3]: A CellTox Green Cytotoxicity Assay to monitor cytotoxicity in HepG2 cells - 32 hour (AID 1224883). Also: nearly all actives have a fitted effect of over 50% in size. Summed up:
as §2

A short description of experiment [4]: qHTS RealTime-Glo MT Cell Viability Assay in HepG2 cells - 16 hour (AID 1224885). Also: nearly all actives have a fitted effect of over 50% in size. In a few lines: (§3)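 Real-time, nonlytic viability: 600 HepG2 cells/well mixed with NanoLuc enzyme plus prosubstrate; 5 h settle, compound (DMSO) added by pintool; luminescence monitored over 40 h at 37 C.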
On the technique in general: Quantitative high-throughput screening tests each substance at several concentrations.

The nature of experiment [5]: qHTS RealTime-Glo MT Cell Viability Assay in HEK293 cells - 24 hour (AID 1224886). Also: nearly all actives have a fitted effect of over 50% in size. Also: potency is read from the fitted curve at half-maximal effect. Summed up: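 Cells + reagent dispensed (600 cells/well, HEK293) → 5 h at 37 C/5% CO2 → 23 nL compound in DMSO pinned → 40 h at 37 C → luminescence read at 0, 8, 16, 24, 32, 40 h.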
Experiment [6] in a line: qHTS RealTime-Glo MT Cell Viability Assay in HEK293 cells - 8 hour (AID 1224887). Also: nearly all actives have a fitted effect of over 50% in size. Also: potency is read from the fitted curve at half-maximal effect. Summed up: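 600 cells/well were plated with the nonlytic NanoLuc/prosubstrate reagent, pre-incubated 5 h, then given 23 nL of compound in DMSO. Incubation at 37 C for 40 h, with luminescence from viable-cell-reduced substrate read repeatedly from 0 h.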
Experiment [7] can be described thus: A CellTox Green Cytotoxicity Assay to monitor cytotoxicity in HEK293 cells - 16 hour (AID 1224888). Also: nearly all actives have a fitted effect of over 35% in size. In a few lines:
as §1

Experiment [8] in a line: qHTS RealTime-Glo MT Cell Viability Assay in HepG2 cells - 0 hour (AID 1224889). Also: nearly all actives have a fitted effect of over 50% in size. In a few lines: as §3
Experiment [9] in a line: A CellTox Green Cytotoxicity Assay to monitor cytotoxicity in HepG2 cells - 8 hour (AID 1224890). Also: nearly all actives have a fitted effect of over 45% in size. In a few lines:
as §2

Experiment [10] in a line: qHTS assay to identify small molecule antagonists of the estrogen receptor alpha (ER-alpha) signaling pathway using the BG1 cell line in the presence of 0.1 nM 17-beta-estradiol - cell viability counter screen (AID 1259241). Also: nearly all actives have a fitted effect of over 40% in size. In a few lines: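 Following 5 days in phenol red-free medium with charcoal-stripped serum, VM7Luc4E2 cells received test compounds alongside 0.1 nM 17beta-estradiol (final) at 37C for 22 hr. Live cells were then quantified via protease-substrate fluorescence.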

Experiment [11] can be described thus: qHTS assay to identify small molecule antagonists of the androgen receptor (AR) signaling pathway using the MDA cell line in the presence of 0.5 nM R1881 - cell viability counter screen (AID 1259242). Also: nearly all actives have a fitted effect of over 45% in size. In a few lines: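 MDA-kb2 cells (MMTV-luciferase, AR/GR responsive) were treated with compounds plus 0.5 nM R1881 (final) for 16 hr at 37C, 0% CO2. Viability was then read in the same wells as live-cell protease fluorescence (CellTiter-Fluor, 30 min).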

Experiment [12] deals with Androgen receptor (Homo sapiens) (UniProt P10275). Put plainly: qHTS assay to identify small molecule antagonists of the androgen receptor (AR) signaling pathway using the MDA cell line in the presence of 0.5 nM R1881 (AID 1259243). Also: nearly all actives have a fitted effect of over 50% in size. Also: potency is read from the fitted curve at half-maximal effect. In a few lines: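 MDA-kb2 cells (MMTV-luciferase, responsive to AR and GR) at 3,000/well, rested 5 h at 37C, 0% CO2, then given compounds plus 0.5 nM R1881 (final) for 16 hr. Luciferase read with ONE-Glo after 30 min at room temperature.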

The nature of experiment [13]: qHTS assay to identify small molecule phospholipidosis (PLD) inducers (AID 1259344; active = well fitted curve in the direction sought with a large enough effect; an effect the other way counts as inactive or inconclusive). Summed up:
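Fluorescent phospholipid staining (LipidTOX Red) measured by automated microscopy in fixed HepG2 cells after 24 h treatment; nuclei counterstained with Hoechst 33342; amiodarone as reference inducer.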

Experiment [14] is described as follows: qHTS assay to identify small molecule HDAC inhibitors (AID 1259364). Also: top concentration of the series differs between compounds; nearly all actives have a fitted effect of over 45% in size. Summed up: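 Wild-type HCT-116 cells, plated overnight at 37 C, exposed to compounds 2 hr at 37 C; luminogenic HDAC-Glo substrate then added 30 min at room temperature. Luminescence reports relative endogenous class I/II HDAC activity.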
The nature of experiment [15]: qHTS assay to identify small molecule HDAC inhibitors - cell viability counter screen (AID 1259365). In a few lines:
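HCT-116 wild-type, overnight attachment; 2hr drug exposure, 37C; CellTiter-Glo luminescent ATP readout after 30min RT.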

Experiment [16] in a line: qHTS assay to identify small molecule agonists of the sonic hedgehog signaling (Shh) pathway - cell viability counter screen (AID 1259366). Also: nearly all actives have a fitted effect of over 50% in size. Summed up: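 Compounds in DMSO were pin-transferred onto 3T3 Gli1-Luc cells that had settled 4hr; plates then stood 24hr at 37C and 5% CO2. One hour before the end, CellTiter-Fluor was added and fluorescence recorded.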
Experiment [17] can be described thus: qHTS assay to identify small molecule antagonists of the sonic hedgehog signaling (Shh) pathway - cell viability counter screen (AID 1259367). Also: nearly all actives have a fitted effect of over 55% in size. Summed up:
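Using CellTiter-Fluor, viability of Gli1-Luc reporter 3T3 cells is read by fluorescence in the wells used for the Shh luciferase assay. Treatment lasts 23 hr with conditioned medium, then reagent 1 hr at 37C.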

The nature of experiment [18]: A CellTox Green Cytotoxicity Assay to monitor cytotoxicity in HEK293 cells - 8 hour (AID 1224884). Also: nearly all actives have a fitted effect of over 35% in size. In a few lines:
as §1

Experiment [19] concerns the target Estrogen receptor (Homo sapiens) (UniProt P03372). The experiment in a line: qHTS assay to identify small molecule antagonists of the estrogen receptor alpha (ER-alpha) signaling pathway using the BG1 cell line in the presence of 0.1 nM 17-beta-estradiol (AID 1259244). Also: nearly all actives have a fitted effect of over 50% in size. Also: potency is read from the fitted curve at half-maximal effect. Summed up:
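VM7Luc4E2 cells (endogenous full-length ER-alpha, 4×ERE-luciferase), kept 5 days in phenol red-free, charcoal-stripped FBS medium; 4,000 cells/well. Compounds added with 0.1 nM (final) 17beta-estradiol, 22 hr at 37C; luminescence read with ONE-Glo after 30 min.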

Chain of Androgen receptor (Homo sapiens) (P10275 whole entry, looked up): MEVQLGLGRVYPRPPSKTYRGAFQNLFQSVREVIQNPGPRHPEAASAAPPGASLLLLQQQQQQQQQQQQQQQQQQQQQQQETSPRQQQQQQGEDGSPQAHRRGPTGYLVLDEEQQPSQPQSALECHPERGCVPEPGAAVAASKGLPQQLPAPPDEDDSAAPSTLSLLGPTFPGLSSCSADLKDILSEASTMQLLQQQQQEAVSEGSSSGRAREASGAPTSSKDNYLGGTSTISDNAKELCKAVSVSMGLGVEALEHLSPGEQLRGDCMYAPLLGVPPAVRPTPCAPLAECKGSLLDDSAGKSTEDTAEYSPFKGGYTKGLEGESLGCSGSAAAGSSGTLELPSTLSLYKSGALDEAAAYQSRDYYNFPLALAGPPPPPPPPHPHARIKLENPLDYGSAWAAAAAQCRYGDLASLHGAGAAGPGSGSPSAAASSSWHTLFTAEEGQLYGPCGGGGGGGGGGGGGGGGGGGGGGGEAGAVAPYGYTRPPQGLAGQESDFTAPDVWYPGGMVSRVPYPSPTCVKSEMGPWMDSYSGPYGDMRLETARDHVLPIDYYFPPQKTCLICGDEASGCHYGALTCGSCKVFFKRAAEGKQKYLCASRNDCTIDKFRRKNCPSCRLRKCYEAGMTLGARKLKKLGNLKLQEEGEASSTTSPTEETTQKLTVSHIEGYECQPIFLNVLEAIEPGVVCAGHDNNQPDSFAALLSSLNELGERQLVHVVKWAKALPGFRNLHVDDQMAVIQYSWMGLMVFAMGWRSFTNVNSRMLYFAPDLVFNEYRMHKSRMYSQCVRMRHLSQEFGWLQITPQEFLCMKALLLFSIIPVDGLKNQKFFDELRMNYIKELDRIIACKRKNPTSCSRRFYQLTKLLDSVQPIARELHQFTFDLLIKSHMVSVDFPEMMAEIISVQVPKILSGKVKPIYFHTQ
Chain of Estrogen receptor (Homo sapiens) (P03372 whole entry, looked up): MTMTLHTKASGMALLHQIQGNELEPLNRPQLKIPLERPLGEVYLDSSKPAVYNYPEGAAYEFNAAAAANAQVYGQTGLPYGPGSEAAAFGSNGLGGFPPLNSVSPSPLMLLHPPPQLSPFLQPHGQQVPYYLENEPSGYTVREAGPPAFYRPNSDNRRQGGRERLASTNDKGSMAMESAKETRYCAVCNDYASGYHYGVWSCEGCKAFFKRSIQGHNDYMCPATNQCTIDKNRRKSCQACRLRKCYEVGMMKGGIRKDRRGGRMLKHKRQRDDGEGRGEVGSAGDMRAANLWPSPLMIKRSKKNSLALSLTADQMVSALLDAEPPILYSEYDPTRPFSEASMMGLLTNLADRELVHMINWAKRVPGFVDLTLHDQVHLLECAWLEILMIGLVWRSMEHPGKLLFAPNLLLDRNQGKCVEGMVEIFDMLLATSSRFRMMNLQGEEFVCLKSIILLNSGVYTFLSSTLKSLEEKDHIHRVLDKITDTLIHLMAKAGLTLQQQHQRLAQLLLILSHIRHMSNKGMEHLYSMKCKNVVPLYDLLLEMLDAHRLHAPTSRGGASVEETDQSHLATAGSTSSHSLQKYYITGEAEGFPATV

Take `CCN(CC)CC(=O)Nc1c(C)cccc1C`: the Potency result in experiment [1], in [3], in experiment [8], in experiment [10], in [12] and in [14] was “inactive” in each case. Besides, the Potency result in experiment [16] and in experiment [17] was “inactive” throughout. The outcome in experiment [2], in experiment [4], in experiment [7], in experiment [9], in experiment [11] and in experiment [13] was inactive. Further, the compound was classed as inactive in [15]. Further, the Potency in [5] was 9.52 µM (active); in experiment [6] it was 10.7 µM (active).
Regarding `CCCOC(=O)C(C)O` (centres undefined), the Potency entry in experiment [1], in experiment [3], in experiment [18], in [5], in experiment [6] and in experiment [8] was “inactive” each time. Further, the Potency entry in [10], in experiment [12], in [19], in [14], in experiment [16] and in experiment [17] was “inactive” in each case. Besides, the result in experiment [2], in experiment [4], in experiment [7], in [9] and in [15] was inactive.
In the case of `O=C(Nc1ccc(Cl)c(Cl)c1)C1CC1`, the Potency entry in experiment [1], in experiment [3], in experiment [8], in experiment [10], in experiment [14] and in experiment [16] was “inactive” throughout. In experiment [17], the Potency entry was “inactive”. For the same compound, the result in experiment [2], in experiment [4], in experiment [7], in [9], in experiment [13] and in [15] was inactive. The Potency in experiment [5] was 9.52 µM (active); in experiment [6], 19 µM (active); in experiment [12], 5.96 µM (active); in [19] it was 26.6 µM (active).
Turning to `O=C(OCC(O)CO)c1ccccc1Nc1ccnc2c(C(F)(F)F)cccc12` (centres undefined), the Potency entry in experiment [1], in [3], in experiment [8], in experiment [10], in [12] and in [19] was “inactive” in each case. Further, the Potency result in experiment [14], in [16] and in experiment [17] was “inactive” each time. Moreover, the compound was classed as inactive in experiment [2], in experiment [4], in [7], in [9], in [11] and in [15]. The Potency in experiment [5] was 4.77 µM (active); in [6], 3.79 µM (active).
For `C#CC(C)N(C)C(=O)Nc1ccc(Cl)cc1` (centres undefined), the Potency entry in [1], in experiment [3], in experiment [18], in [8], in experiment [10] and in experiment [12] was “inactive” throughout. Further, the Potency result in [16] and in experiment [17] was “inactive” each time. The call in experiment [2], in [4], in experiment [7], in experiment [9], in experiment [11] and in [15] was inactive.
Regarding `CCCCCCCCSCC`, the Potency entry in [1], in experiment [3], in [18], in [5], in experiment [6] and in experiment [8] was “inactive” throughout. For the same compound, the Potency result in experiment [10], in experiment [19], in experiment [14], in experiment [16] and in experiment [17] was “inactive” throughout. Also, the result in experiment [2], in experiment [4], in [7], in experiment [9] and in [15] was inactive.
With `Nc1nnc(-c2cccc(Cl)c2Cl)c(N)n1`, the Potency entry in experiment [1], in experiment [3], in experiment [18], in experiment [10], in experiment [14] and in experiment [16] was “inactive” each time. In experiment [17], the Potency result is “inactive”. Besides, the compound was classed as inactive in [7], in experiment [9], in experiment [11], in experiment [13] and in experiment [15].
Consider `Brc1ccc(-c2ccccc2)cc1`, for which the Potency result in [1], in [3], in experiment [18], in experiment [5], in [6] and in experiment [8] was “inactive” throughout. In addition, the Potency result in experiment [10], in experiment [14] and in [16] was “inactive” throughout. Also, the result in experiment [2], in experiment [4], in experiment [7], in [9], in [11] and in experiment [15] was inactive.
Regarding `Nc1ccc2cc(S(=O)(=O)O)cc(O)c2c1`, the Potency result in [1], in [3], in experiment [18], in experiment [5], in [6] and in experiment [8] was “inactive” each time. Further, the Potency entry in [12], in experiment [19], in experiment [14], in experiment [16] and in [17] was “inactive” in each case. Further, the result in experiment [4], in [7], in [9] and in experiment [15] was inactive.
Regarding `C=C(C)C(=O)OCc1ccccc1`, the Potency entry in experiment [1], in experiment [3], in [5], in [6], in experiment [8] and in [10] was “inactive” each time. Also, the Potency entry in experiment [19], in experiment [14], in [16] and in experiment [17] was “inactive” in each case. Besides, the result in experiment [2], in [4], in [7], in experiment [9], in experiment [11] and in experiment [15] was inactive.
Regarding `COc1ccc(-c2cc(=O)c3c(O)cc(O[C@@H]4O[C@H](CO[C@@H]5O[C@@H](C)[C@H](O)[C@@H](O)[C@H]5O)[C@@H](O)[C@H](O)[C@H]4O)cc3o2)cc1O`, the Potency result in experiment [1], in experiment [3], in [18], in [5], in experiment [6] and in [8] was “inactive” throughout. The Potency result in [10], in experiment [19], in [14], in experiment [16] and in experiment [17] was “inactive” in each case. The outcome in [2], in experiment [4], in experiment [7], in [9], in [11] and in experiment [13] was inactive. Further, in experiment [15], the call was inactive.
